# Results from PubChem BioAssay AID504340 (NMMLSC, 2011).
# Where “and” joins values, the source holds several entries; their conditions need not be identical. Equal entries are not always repeated. A number with no mark means an inactive call. Calls of active or inactive are those of the source.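 How the source made its calls: active means GFP response above 150% of the DMSO control; inconclusive means Under 70 cell events counted for a yeast strain; inactive means the rest.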
# Assay: yeast TOR pathway CIT2-GFP reporter retest – flow cytometry, third cherry pick, single plex, confirmation (AID 504340);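 further: median GFP fluorescence over all cells with no mother versus daughter split; sample signal as a ratio to the plate DMSO mean so 100% equals DMSO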
# Details: S. cerevisiae CIT2-GFP strain, 3 h, at 10 µM, hits give high values
row,SMILES,GFP response vs DMSO
1,C=CCNc1ncnc2ccc(Br)cc12,101%
2,COc1ccc(NC(=O)ON=C2c3ccccc3-c3ccccc32)cc1,109%
3,Nc1c(C(=O)O)ccc2c1C(=O)c1ccccc1C2=O,101%
4,Cc1cccc(C)c1Nc1ncnc(N)c1[N+](=O)[O-],103%
5,CC(=O)C(Cl)C(=O)Nc1ccccc1 (centres undefined),121%
6,COc1ccc(NC(=O)O/N=C2/CCCc3ccc(OC)cc32)cc1,104%
7,O=C(O)c1ccccc1-c1ccccc1C(=O)Nc1ccc(-c2nc3cc(Cl)ccc3o2)cc1,99.3%
8,O=C(Nc1cccc2ccccc12)ON=C1CCCCC1,106%
9,CNc1nc(N)c([N+](=O)[O-])c(Nc2cccc(Cl)c2)n1,480% (active)
10,Cc1ccc2nc(-c3ccc(NC(=O)c4cccnc4)cc3)oc2c1,104%
11,OCc1ccc(O)c2ncccc12,91.2%
12,Cc1ccc(C(=O)Nc2nc(-c3ccccn3)cs2)o1,99.3%
13,Nc1cccc2c1C(=O)c1ccc(Cl)cc1C2=O,107%
14,Cc1cc(C)c(NC(=O)CC(=O)c2ccccc2)c(Cl)c1,92.8%
15,FC(F)Oc1cccc2cccnc12,97.7%
16,CC1=CN2C(=N)/C(=C/c3ccc([N+](=O)[O-])o3)C(=O)N=C2S1,1030% (active)
17,C/C(=C\C(=O)c1ccccc1)Nc1cccc(O)c1,99.3%
18,COCC(C)NC(=O)CCS(=O)(=O)c1nc(-c2ccc(OC)cc2)cc(C(F)(F)F)n1 (centres undefined),103% and 92.8%
19,CCCCC(=O)NCCc1cc2c(OC)ccc(OC)c2[nH]c1=O,96.1%
20,Cc1ccc(C(=O)/C=C/Nc2cccc(O)c2)cc1,109%

row,SMILES,GFP response vs DMSO
1,O=C(Nc1cccc(Cl)c1)ON=C1c2ccccc2-c2ccccc21,101%
2,CCN(CC)C(=O)Oc1ccnc2cc(Cl)ccc12,107%
3,O=C(O)CCS(=O)(=O)c1nc(-c2cccs2)cc(C(F)(F)F)n1,106%
4,COc1cccc2c(Cl)c(CCCl)c(C)nc12,111%
5,Oc1c(Cl)cc(Cl)c2cccnc12,142%
6,O=C(O)c1ccc2cccc(O)c2n1,109%
7,CNc1nc(N)c([N+](=O)[O-])c(Nc2ccccc2OC)n1,168% (active)
8,CCc1c(C)nc2c(OC)cccc2c1Cl,97.7%
9,OCc1ccnc2c(O)cccc12,94.5%
10,Oc1c(I)cc(Cl)c2cccnc12,182% (active)
11,C/C(=C\C(=O)c1ccccc1)Nc1ccc(O)cc1,103%
12,O=C(Nc1ccccc1)O/N=C1\CCCCC1c1ccc([N+](=O)[O-])cc1[N+](=O)[O-] (centres undefined),101%
13,Cc1cc(C)c2ccc(C(=O)O)nc2c1O,88%
14,O=C(Nc1nc(-c2ccccn2)cs1)c1ccccc1-n1cnnn1,103%
15,CCCC(=O)Nn1cnc2c(c1=O)C1(CCCC1)Cc1ccccc1-2,94.5%
16,CN(C)CCCNc1cc(O)c2ncccc2c1,112%
17,Nc1c(O)ccc2c1C(=O)c1ccccc1C2=O,99.3%
18,CC1=CN2C(=N)/C(=C/c3ccco3)C(=O)N=C2S1,112%
19,Brc1ccc2ncnc(NCc3ccccc3)c2c1,112%
